# Source: PubChem (several laboratories)
# Sampled rows, rich in hits. Any-hit rate of the full collection: about 3.7%.
# Autofluor counter: compound fluorescence in toxin protease inhibitor counterscreen; fluorescence intensity (concentration not given with the values); 360,000 tested, 3.1% active; compound autofluorescence counterscreen, microsphere flow cytometry; active compounds read high; in the data active = fluorescence intensity above about 16000; inconclusive = no clear call, values can overlap the other calls
# MazF activator: MazEF (E. coli) toxin RNase activation. 350,000 tested, 0.32% active. activation, % at 20 µM. P0AE70. FAM/BHQ RNA-DNA oligo cleavage fluorescence, 5 h; in the data active = activation above about 50%
# BoNT-F LC inh: BoNT F light chain protease inhibition. inhibition, % at 10 µM. 360,000 tested, 0.22% active. Multiplex microsphere protease cleavage assay, flow cytometry. AID 588497; in the data active = inhibition above about 35%, passing the limit was not always enough; inconclusive = no clear call, values can overlap the other calls; note: plate controls were buffer without enzyme for full effect and enzyme alone for no effect
# Anthrax LF prot: blocks Bacillus anthracis lethal factor protease | multiplex microsphere protease cleavage assay, LF | 360,000 tested, 0.12% active | inhibition, % at 10 µM | AID 588501; note: plate controls were buffer without enzyme for full effect and enzyme alone for no effect
# BoNT A protease: BoNT A light chain protease inhibition | multiplex microsphere protease substrate cleavage, flow cytometry | inhibition, % at 10 µM | 360,000 tested, 0.17% active | AID 588499; note: plate controls were buffer without enzyme for full effect and enzyme alone for no effect
# * = called active by the depositor; u = inconclusive; x = no result given. Cut-off read from the data, not from the text of the source, unless noted: active = inhibition above about 30%; inconclusive = no clear call, values can overlap the other calls; inactive = below that.
SMILES,Autofluor counter,MazF activator,BoNT-F LC inh,Anthrax LF prot,BoNT A protease
Cc1ccc(C(=O)Nc2ccc(S(=O)(=O)N3CCOCC3)cc2)cc1,2060,-8,-3,2,0
Cc1cc(CC(C)C)n(-c2nc3ccccc3c(=O)n2OCc2ccccc2)n1,23326*,-3,-6,-3,u
COc1cc(C(C)=O)ccc1OC(=O)c1cc2cccc(OC)c2oc1=O,4568,27,0,2,1
Cc1ccc(S(=O)(=O)N2CC3(O)CN(C(=O)OC(C)C)N(C(=O)OC(C)C)CC3(OC(=O)NC3CCCC3)C2)cc1 (centres undefined),3004,6,-2,-8,0
COc1ccc(C(=O)c2ccccc2)cc1,2033,5,-9,-2,0
CCCn1nnc(NCc2ccc(OCc3cccs3)c(OC)c2)n1,17112*,7,-2,-2,-1
CCOc1ccccc1-n1c(SCC(=O)N2CCCc3ccccc32)nnc1-c1cccnc1,2406,-2,-7,-2,0
Cc1ccc(OC(C)C(=O)Nc2ccc(S(=O)(=O)Nc3cc(C)on3)cc2)cc1 (centres undefined),21520*,2,6,-19,u
Cc1cc(C)n(-c2nc3nonc3nc2Nc2cccc(C)c2C)n1,2716,190*,17,-1,1
COc1ccc(NC(=S)Nc2nc(CC(=O)Nc3ccccc3OC)cs2)cc1,8941,-1,3,-6,0
Cc1ccc(NC(C)c2cc(Cl)ccc2O)cc1 (centres undefined),21916*,7,-1,-4,u
COc1ccc(-c2cc(-c3cc(F)ccc3O)[nH]n2)cc1OC,22604*,11,-1,-2,u
CC(C)CCOc1cccc(OCC(=O)Nc2ccncc2)c1,5563,3,-7,-4,-1
Cc1ccc2c(Cl)c(C(=O)N/N=C/c3cccn3C)sc2c1,2086,71*,2,1,-1
CC(O)(c1cccc(F)c1)c1nc(-c2cncnc2)cs1 (centres undefined),3533,x,0,0,0
COc1cc(OC)cc(C(=O)NN2CCOCC2)c1,4663,1,-9,-5,-1
Cc1ccc(S(=O)(=O)N2CCN(C(=O)CN3CCc4ccccc4C3)CC2)cc1,21614*,0,-5,0,-2
COc1cc2cccc(OC)c(=O)c2c(O)c1OC,2439,0,-3,0,0
CC(=O)Nc1ccc(CNc2nc3cc(-c4cccc(C(F)(F)F)c4)sc3c(=O)n2C)cc1,3966,x,0,2,0
Cc1ccsc1C(C(=O)NC(C)(C)C)N(C(=O)c1csnn1)c1ccccc1 (centres undefined),4442,8,8,4,0
CCCCC(=O)N(C)c1c(CC)nc2c(OCC(=O)c3ccc(F)cc3)cccn12,3538,x,3,-4,0
COc1ccc([C@H]2C[C@H](n3cc(-c4ccc(F)cc4)nn3)[C@@H](O)CN2CC2CCCCC2)cc1,4833,-10,0,-1,0
COc1ccc(C2C(C(=O)N3CCOCC3)=C(C)NC3=C2C(=O)CC(C)(C)C3)cc1O (centres undefined),23700*,2,-4,-2,-1
CCC(C)NCCOCCOc1ccc(Cl)cc1Br (centres undefined),4372,-23,35*,-7,5
COc1ccc(Nc2nc(N)nc(C(F)(F)F)n2)c(OC)c1,17527*,4,6,-9,6
SMILES,Autofluor counter,MazF activator,BoNT-F LC inh,Anthrax LF prot,BoNT A protease
COC(=O)c1ccccc1N=Nc1c(C)noc1C,3984,8,u,34*,3
CC(=O)NS(=O)(=O)c1ccc(NC(=O)c2ccccc2F)cc1,23846*,1,-2,-3,-1
O=c1[nH]cc(CN2CCOCC2)c(=O)[nH]1,3805,4,-3,-3,0
CCCOC(=O)CCCN1C(=O)/C(=C2\SC(=S)N(CCCC(=O)OCCC)C2=O)SC1=S,3940,-1,u,6,81*
CC(C)c1cccc(-c2csc(C(C)(O)c3ccc(F)c(F)c3)n2)c1 (centres undefined),4075,x,4,-14,-1
O=C(Nc1ccc(Cl)cc1)N[C@@H]1c2c(ccc3ccccc23)OC[C@@H]1CO,23698*,6,-2,-3,-3
C/C(=N\NC(=O)Cc1csc(N2CCOCC2)n1)c1ccccc1,21300*,3,-10,-4,u
C=CCn1c(Cc2csc(N)n2)nnc1SCC(=O)Nc1ccc(C(=O)OCC)cc1,7701,-2,-11,1,-1
Cc1c2c(nc3c(C(=O)NC4CC4)cnn13)CCCC2,21129*,-4,6,-7,5
CC12CCC(C(=O)NCCCN3CCOCC3)(C(Br)C1=O)C2(C)C (centres undefined),6089,3,6,-1,0
